Compound activity from PubChem BioAssay.
In the library only some 4.5% were active in any assay of this set; here they are far more common.
CSC inhib: blocks cancer stem cells | cancer stem cell-like cells viability, luminescence | inhibition, % at 7.5 µM | actives 1.1% (n = 300,000); in the data active = inhibition above about 75%; tested in HMLE shEcad cells
Jurkat NFkB inh: inhibitors of the PMA/ionomycin-induced NF-kB reporter in Jurkat cells; actives 0.53% (n = 330,000); PMA/ionomycin-induced NF-kB luciferase reporter, luminescence; inhibition, % at 4 µM; in the data active = inhibition above about 50%
697 NFkB inh: lowers PMA/ionomycin-induced NF-kB signal in 697 B cells; 697 B-cell NF-kB luciferase reporter, 16 h; inhibition, % at 4 µM; actives 0.33% (n = 330,000); AID 435022; in the data active = inhibition above about 35%
Gli-Sufu block: Gli-Sufu pathway antagonism; Sufu-KO-LIGHT fibroblasts, Gli luciferase reporter luminescence; actives 0.74% (n = 340,000); AID 588413; inhibition, % at 5 µM;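 active = inhibition above about 55%, limit read from the data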;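 note: 0% = DMSO-treated cells and 100% = wells with medium but no cells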
aSyn UTR inh: 5' untranslated region of α-synuclein, MLPCN primary screen; inhibition, % (tested at 7.5 µM); AID 1813; actives 0.82% (n = 300,000); alpha-synuclein 5'UTR reporter, inhibitor activity; in the data active = inhibition above about 60%;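 note: H4 neuroglioblastoma cells stably carrying SNCA 5'UTR luciferase fusion; 0% = DMSO wells and 100% = positive control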
Mdm2 MdmX PPI: human Mdm2/MdmX binding inhibition | O15151+Q00987 | SaOS-2 split-luciferase Mdm2/MdmX complementation, luminescence | inhibition, % at 8 µM | actives 3% (n = 330,000) | AID 485346;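 active = inhibition of at least 50% at 8 µM in the primary screen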
Target sequence (O15151 whole entry, looked up): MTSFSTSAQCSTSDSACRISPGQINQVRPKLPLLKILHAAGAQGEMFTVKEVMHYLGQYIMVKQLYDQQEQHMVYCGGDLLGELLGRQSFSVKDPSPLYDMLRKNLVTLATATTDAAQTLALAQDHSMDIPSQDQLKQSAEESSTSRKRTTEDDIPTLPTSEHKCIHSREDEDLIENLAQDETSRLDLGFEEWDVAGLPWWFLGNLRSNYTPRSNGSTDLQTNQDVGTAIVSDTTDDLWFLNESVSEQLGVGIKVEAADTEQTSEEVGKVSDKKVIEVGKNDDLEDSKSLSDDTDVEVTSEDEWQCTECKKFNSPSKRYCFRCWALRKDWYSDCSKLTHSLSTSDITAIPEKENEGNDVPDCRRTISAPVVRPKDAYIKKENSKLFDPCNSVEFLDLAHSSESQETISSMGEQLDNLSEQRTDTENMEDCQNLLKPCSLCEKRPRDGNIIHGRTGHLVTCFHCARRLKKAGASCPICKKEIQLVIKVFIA
Target sequence (Q00987 whole entry, looked up): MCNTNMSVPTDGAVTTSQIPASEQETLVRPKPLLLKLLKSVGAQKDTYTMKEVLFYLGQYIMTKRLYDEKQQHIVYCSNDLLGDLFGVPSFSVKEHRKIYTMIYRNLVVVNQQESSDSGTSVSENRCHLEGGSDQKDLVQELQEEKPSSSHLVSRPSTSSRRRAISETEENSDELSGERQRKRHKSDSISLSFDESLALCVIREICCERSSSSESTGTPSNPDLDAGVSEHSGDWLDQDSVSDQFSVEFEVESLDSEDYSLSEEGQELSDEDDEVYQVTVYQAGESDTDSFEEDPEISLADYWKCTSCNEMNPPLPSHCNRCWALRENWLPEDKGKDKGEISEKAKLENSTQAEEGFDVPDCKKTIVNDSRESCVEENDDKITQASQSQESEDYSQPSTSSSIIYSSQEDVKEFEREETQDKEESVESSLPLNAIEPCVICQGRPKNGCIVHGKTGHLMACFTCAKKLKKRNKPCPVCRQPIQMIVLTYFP
697 NFkB conf: lowers PMA/ionomycin-induced NF-kB signal in 697 B cells; shares compounds with 697 NFkB inh; 697 B-cell NF-kB luciferase, 16 h; inhibition, % at 4 µM; actives 35% (n = 2,000); in the data active = inhibition mostly above about 28%, no sharp cut-off; inactive = mostly below about 22%
Starred values were filed as active, the others as inactive.

Cc1ccc(S(=O)(=O)Nc2c3ccccc3nc(=O)n2-c2ccccc2)cc1 was read as CSC inhib 3, Jurkat NFkB inh -38, 697 NFkB inh -61, Gli-Sufu block 12, aSyn UTR inh 17 and Mdm2 MdmX PPI -1.
For C=CCN(c1ccccc1C(=O)NCC(=O)O)S(=O)(=O)c1ccccc1C the results were CSC inhib -5, Jurkat NFkB inh -5, 697 NFkB inh -13, Gli-Sufu block -2, aSyn UTR inh -38 and Mdm2 MdmX PPI 3.
`O=C(CCCCn1c(=O)c2ccccc2n(CC(=O)Nc2ccc(F)cc2)c1=O)NCc1ccco1` gave CSC inhib -19, Jurkat NFkB inh -4, 697 NFkB inh 13, Gli-Sufu block 0, aSyn UTR inh -13 and Mdm2 MdmX PPI -20.
`CN(C)S(=O)(=O)c1cc(NC(=O)CN2CCN(c3ccccc3F)CC2)ccc1Cl` gave CSC inhib -9, Jurkat NFkB inh 12, 697 NFkB inh 4, Gli-Sufu block 0, aSyn UTR inh -12 and Mdm2 MdmX PPI 9.
Cc1ccc(C(=O)Nc2ncc3c(Cl)cccc3n2)cc1 was read as CSC inhib 30, Jurkat NFkB inh -77, 697 NFkB inh -256, Gli-Sufu block -88, aSyn UTR inh 65*, Mdm2 MdmX PPI -96 and 697 NFkB conf -263.
CCOc1ccc(/C=N/N(C)c2ccccc2)cc1OC was read as Jurkat NFkB inh -141, 697 NFkB inh -168, Gli-Sufu block -16, aSyn UTR inh -250 and Mdm2 MdmX PPI -132.
`O=C(CCCN1C(=O)/C(=C/c2ccccc2Cl)SC1=S)NNC(=O)c1ccccc1` gave CSC inhib 5, Jurkat NFkB inh 13, 697 NFkB inh 40*, Gli-Sufu block 6, aSyn UTR inh 62*, Mdm2 MdmX PPI 10 and 697 NFkB conf 42*.
CCOC(=O)C1CCCCN1C(=O)CCc1c(C)nc2cc(-c3ccccc3)nn2c1C (stereo not drawn) was read as CSC inhib 2, Jurkat NFkB inh 20, 697 NFkB inh 35*, Gli-Sufu block 25, aSyn UTR inh 76*, Mdm2 MdmX PPI -6 and 697 NFkB conf 27.
Screening O=C(Nc1ccc(OCC(F)(F)C(F)F)c(C(F)(F)F)c1)c1ccccc1 returned CSC inhib 68, Jurkat NFkB inh -10, 697 NFkB inh -2, Gli-Sufu block -4, aSyn UTR inh -101 and Mdm2 MdmX PPI 14.
C=CC[n+]1c(-c2ccc(OCC)cc2)csc1NNC(=O)Nc1ccccc1 was read as CSC inhib inconclusive, Jurkat NFkB inh 27, 697 NFkB inh -13, Gli-Sufu block 36, aSyn UTR inh 11 and Mdm2 MdmX PPI 10.
`Cc1[nH]c2ccccc2c1-c1nc(-c2ccc(Cl)cc2)nnc1-c1ccccc1` gave CSC inhib 10, Jurkat NFkB inh -8, 697 NFkB inh -24, aSyn UTR inh -33 and Mdm2 MdmX PPI 1.
Screening CN(C)c1cc[n+](CC(=O)N2CCCc3ccccc32)cc1 returned CSC inhib -15, Jurkat NFkB inh 9, 697 NFkB inh 8, Gli-Sufu block 0, aSyn UTR inh -5 and Mdm2 MdmX PPI 3.
`CC(C)(C)c1ccc(-c2conc2N)cc1` gave Jurkat NFkB inh -114, 697 NFkB inh -97, Gli-Sufu block -31 and Mdm2 MdmX PPI -96.
COc1ccc(C(=O)c2sc(Nc3ccccc3)nc2C)cc1 was read as Jurkat NFkB inh -9, 697 NFkB inh -14, Gli-Sufu block -6, aSyn UTR inh -32 and Mdm2 MdmX PPI -10.
Cc1ccc(/C=C2/Sc3ccccc3N(CC(=O)NCC3CCCO3)C2=O)cc1 (stereo not drawn) was read as CSC inhib -5, Jurkat NFkB inh -11, 697 NFkB inh -17, Gli-Sufu block -7, aSyn UTR inh 4 and Mdm2 MdmX PPI -2.
Cc1nn(Cc2ccccc2)c(C)c1NC(=O)Cn1nc([N+](=O)[O-])c(Cl)c1C was read as CSC inhib -12, Jurkat NFkB inh 7, 697 NFkB inh 3, Gli-Sufu block 47, aSyn UTR inh -6 and Mdm2 MdmX PPI 2.
CCCCC#Cc1ccc2c(c1)COc1c3ccccc3nn1-2 was read as CSC inhib 38, Jurkat NFkB inh -140, 697 NFkB inh -228, Gli-Sufu block -10, aSyn UTR inh -53 and Mdm2 MdmX PPI -123.
